Screening data deposited in PubChem by National Center for Advancing Translational Sciences (NCATS).
HPGD block – qHTS Assay for Inhibitors of HPGD (15-Hydroxyprostaglandin Dehydrogenase); 15-hydroxyprostaglandin dehydrogenase [NAD(+)] (Homo sapiens), P15428; purified HPGD, NADH fluorescence kinetic, PGE2 substrate; Potency, µM, without a hit: at the top dose activity change, negative = inhibition, usual class: inhibitors; actives 4.3% (n = 150,000); note: potency is the fitted concentration of half-maximal effect
Target sequence (P15428 whole entry, looked up): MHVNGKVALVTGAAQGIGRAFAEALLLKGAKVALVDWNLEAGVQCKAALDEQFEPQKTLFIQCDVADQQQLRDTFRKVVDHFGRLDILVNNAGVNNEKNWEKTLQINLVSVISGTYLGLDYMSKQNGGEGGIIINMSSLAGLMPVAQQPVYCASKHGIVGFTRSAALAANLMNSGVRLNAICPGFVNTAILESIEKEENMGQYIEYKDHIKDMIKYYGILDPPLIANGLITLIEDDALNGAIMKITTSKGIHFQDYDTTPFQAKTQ
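NADH formation kinetics: reaction with 30 uM PGE2 and 1 mM NAD+ (final), 20 nM enzyme, Tris-HCl pH 8 with Tween 20, after 15 min compound preincubation at room temperature. Fluorescence change, last versus first of five reads.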
ALOX12 inhib – qHTS Assay for Inhibitors of 12-hLO (12-human lipoxygenase); Polyunsaturated fatty acid lipoxygenase ALOX12 (Homo sapiens), P18054; purified 12-hLO, xylenol orange hydroperoxide absorbance; Potency, µM (highest dose often 57.1 µM), for inactives: top-dose activity change, negative = inhibition, most hits filed as inhibitors; actives 0.12% (n = 150,000); active = well fitted inhibition curve with a large enough effect; inconclusive = small, poorly fitted or top-dose-only effect; note: potency is the fitted concentration of half-maximal effect; nearly all actives have a fitted effect of over 55% in size
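150 nM 12hLO, 25 mM Hepes pH 7.0 + 0.01% Triton X-100; cpd preinc 15 min RT; 40 uM arachidonic acid, 30 min RT; Fe-XO 30 min; A573/A405 ratio as read-out.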
ALDH1A1 block – qHTS Assay for Inhibitors of Aldehyde Dehydrogenase 1 (ALDH1A1); Aldehyde dehydrogenase 1A1 (Homo sapiens), P00352; Purified ALDH1A1, NADH fluorescence, propionaldehyde substrate; Potency, µM (highest dose often 75.3 µM), without a hit: at the top dose activity, negative = inhibition, usual class: inhibitors; actives 7.3% (n = 220,000); AID 1030, 2008;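 note: potency is the fitted concentration of half-maximal effect; plate controls were no enzyme wells and a reference inhibitor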
Target sequence (P00352 whole entry, looked up): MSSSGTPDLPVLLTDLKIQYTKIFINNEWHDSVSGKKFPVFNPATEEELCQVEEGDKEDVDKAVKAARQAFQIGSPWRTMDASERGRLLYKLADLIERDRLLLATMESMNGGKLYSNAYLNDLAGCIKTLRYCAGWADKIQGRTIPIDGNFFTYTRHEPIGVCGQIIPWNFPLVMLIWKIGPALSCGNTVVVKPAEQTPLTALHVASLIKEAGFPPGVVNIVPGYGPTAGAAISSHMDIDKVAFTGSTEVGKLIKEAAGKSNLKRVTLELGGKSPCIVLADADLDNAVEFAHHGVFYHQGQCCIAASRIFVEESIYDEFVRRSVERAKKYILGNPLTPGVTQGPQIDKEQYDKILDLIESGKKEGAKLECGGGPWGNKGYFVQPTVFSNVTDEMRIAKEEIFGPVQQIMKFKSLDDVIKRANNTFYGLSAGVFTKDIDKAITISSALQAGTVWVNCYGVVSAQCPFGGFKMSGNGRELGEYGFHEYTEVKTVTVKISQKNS
LMNA splice mod – qHTS Assay for Modulators of Lamin A Splicing; HeLa LMNA splicing GFP/RFP minigene ratio, 48 h; actives 0.01% (n = 200,000); Potency, µM (series often up to 46.1 µM), for the others: at the top dose ratio change, negative = inhibition, actives largely listed as inhibitors; active = well fitted inhibition curve with a large enough effect in the signal ratio, with a control signal flat, not every such curve was filed as active; inconclusive = small, poorly fitted or top-dose-only effect, or effect the other way, or a change in a side signal; the % refers to the signal ratio; note: potency is the fitted concentration of half-maximal effect
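S3 HeLa cells stably expressing lamin A-EGFP splicing minigene plus DsRed2, 600 cells/well, 48 h compound exposure at 37C. Laser-scanning cytometry; analysed as GFP (500-530 nm)/RFP (575-640 nm) total intensity ratio; 0.5% DMSO vehicle.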
PNC inhibitor – High Content Assay for Compounds that inhibit the Assembly of the Perinucleolar Compartment. PC3M PTB-GFP, PNC prevalence imaging, 16 h; hits give low values. activity change (PNC), negative = inhibition, % at 10 µM. actives 3.1% (n = 140,000). AID 2417, 2010;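 active = readout at or below -70, meaning at least 70% loss of cells showing the perinucleolar compartment, a nuclear body marking cancer cells; inconclusive = readout between -30 and a set limit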;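 note: plate controls were DMSO wells for no effect and camptothecin positive control wells for full effect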
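Read-out is percentage of cells bearing a perinucleolar compartment, from automated 20x imaging of fixed, Hoechst-stained PC3M PTB-GFP cells. Cells were seeded 4 h, then exposed 16 h to compound (23 nl of library stock) in duplicate plates.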
* marks the source's active call; other numbers are inactive results; ? = inconclusive; / = no result given; [ ] = dose if it differs, or a comment. The list is not random: actives were taken first. Their share in the collection is about 10%. Unless noted, calls come from the whole dose curve; as a rule, active = well fitted inhibition curve with a large enough effect (not every such curve was filed as active); inconclusive = small, poorly fitted or top-dose-only effect, or another doubt; inactive = no such curve, though single readings can be large or run the other way. Unless noted, % is set by controls: 0 for no effect and ±100 for the full control effect.

SMILES	HPGD block	ALOX12 inhib	ALDH1A1 block	LMNA splice mod	PNC inhibitor
CCOc1ccc(NC(=S)Nc2ccc(OCc3ccccc3)cc2)cc1	-7.8%	-25.2%	3.7%	4.8%	150.1
O=C(CSc1nc(=O)[nH]c2c1CCC2)NCc1ccc(Cl)cc1	/	/	/	-10.6%[46 µM]	/
COc1ccc(OC)c(S(=O)(=O)NCC(c2cccs2)S(=O)(=O)c2ccc(F)cc2)c1 (configuration not stated)	/	/	/	-7.6%[46 µM]	/
Cc1ccc2cc(CN(CC3CCCO3)S(=O)(=O)c3ccccc3)c3nnnn3c2c1 (configuration not stated)	-20.2%	2.2%	7.08µM*	4.9%	-100.0*
CCOC(=O)c1cccc(NC(=O)Cn2c(=O)nc(-c3ccccc3F)c3cc(Cl)ccc32)c1	/	/	/	-9.2%[46 µM]	/
O=C(COc1cccnc1[N+](=O)[O-])N1CCN(S(=O)(=O)c2ccc3ccccc3c2)CC1	-21.9%	4.4%	15.8µM*	?	?
COc1ccc(OCC(=O)OCC(=O)N2CC(=O)Nc3ccccc32)cc1	/	/	5.0%	?	/
C[N@@+]1(CC[N@@+]2(C)CCC[C@H]2c2cccnc2)CCC[C@@H]1c1cccnc1	-12.9%	6.3%[11.4 µM]	7.1%[13.5 µM]	/	/
CCCC(=O)NC1CC(=O)N(c2ccc3c(c2)OCCO3)C1 (configuration not stated)	/	/	/	11.1%[46 µM]	/
Cc1ccc(SCc2[nH]nc3c2C(c2ccco2)C(C#N)=C(N)O3)cc1 (configuration not stated)	?	-26.7%	-53.8%	0.1%	5.6
CCCCn1c(=O)[nH]c2ccccc21	-1.6%	-3.5%	7.9%	-0.8%	-0.9
Cc1ccc(NCN2C(=O)C(=O)c3ccccc32)nc1	-13.3%	1.7%	0.141µM*	-13.1%	?
CCN1CCCC1CN(Cc1cc2cc(C)cc(C)c2[nH]c1=O)C(=O)Nc1ccccc1OC (configuration not stated)	-16.9%	-1.5%	?	?	47.0
CN1/C(=C\C(=O)c2cccnc2)C(C)(C)c2ccccc21	-1.6%	-0.8%	4.0%	?	-27.0
Cc1ccccc1N1C(=O)c2sc3nc4c(c(=O)n3c2C1=O)CCC4	31.6µM*	-1.7%	28.2µM*	-1.7%	-3.8
Cc1nc(Nc2cccc(C(C)O)c2)c2nnn(Cc3ccccc3F)c2n1 (configuration not stated)	/	/	4.47µM*	4.6%[46 µM]	/
CC(=O)NC(Cc1ccc(F)cc1)C(=O)NC1CCN(c2nnnn2-c2ccccc2)CC1 (configuration not stated)	-13.1%	-0.7%	1µM*	7.9%	-1.2
Fc1ccc(NC(=S)Nc2cc(-c3ccccc3)[nH]n2)cc1Cl	/	/	1.41µM*	/	/
CCOC(=O)c1c(C)[nH]c(C(=O)COC(=O)CSC)c1C	-6.5%	2.7%	-1.6%	-8.3%	-84.7*
CN1CCc2c(sc3nc(NN)n(Cc4ccccc4)c(=O)c23)C1	/	/	31.6µM*	/	/
COc1ccc(/C=C2\N=C(C)OC2=O)cc1[N+](=O)[O-]	/	/	17.8µM*	/	/
CN(C)CCN(Cc1ccccc1)S(=O)(=O)c1ccc2[nH]c(=O)ccc2c1	/	/	/	-4.3%[46 µM]	/
CC(C)(C)c1ccc(O)c(N)c1	-16.7%	-20.0%	?	2.4%	2.7
CC(=O)c1sc(NC(=O)c2c(F)cccc2F)nc1-c1ccccc1	/	/	11.2µM*	-3.8%[9.22 µM]	/
COC(=O)c1cc(C(=O)OC)cc(-n2c(C)cc(C=O)c2C)c1	/	/	?	-25.4%[46 µM]	/
SMILES	HPGD block	ALOX12 inhib	ALDH1A1 block	LMNA splice mod	PNC inhibitor
CC(=O)[C@]1(O)Cc2c(O)c3c(c(O)c2[C@@H](O[C@H]2C[C@H](N)[C@H](O)[C@H](C)O2)C1)C(=O)c1c(O)cccc1C3=O	-2.9%	-4.3%[0.00818 µM]	-4.4%	/	/
S=C(c1ccc(-c2cc(Cl)ccc2Cl)o1)N1CCOCC1	28.2µM*	?	22.4µM*	2.2%	59.7
COc1cc(/C=N/NC(=O)CCN2CCN(c3ccccc3)CC2)cc(OC)c1OC	-11.8%	-2.7%	-10.7%	?	-86.3*
NC(=O)C1CCN(C(=O)CCSc2ccc(Cl)cc2)CC1	/	/	1.7%	24.2%[46 µM]	/
O=c1oc2cc(Oc3c([N+](=O)[O-])cc(C(F)(F)F)cc3[N+](=O)[O-])ccc2c2c1CCCC2	?	-15.9%	?	-6.7%	46.4
C/C(CC(=O)Nc1ccccn1)=N\NC(=O)c1ccc2ccccc2c1	-16.0%	-0.9%	5.62µM*	-9.7%	?
O=C(/C=C/c1ccco1)NC(=S)Nc1cccc([N+](=O)[O-])c1	17.8µM*	-29.2%	-0.1%	?	?
CCc1c(C)nc(SCC(=O)Nc2ccc3c(c2)OCCO3)[nH]c1=O	/	/	11.2µM*	/	/
Cn1c(=O)n(C)c2cc(NS(=O)(=O)c3ccc(C(C)(C)C)cc3)ccc21	/	/	0.562µM*	/	/
COc1ccc(N2CCN(C(CNC(=O)C(=O)NCCCN(C)C)c3cccnc3)CC2)cc1 (configuration not stated)	/	/	/	4.8%[46 µM]	/
CC(C)c1nc2sc3c(=O)[nH]c(=S)[nH]c3c2c2c1CCC2	15.8µM*	-11.1%	?	?	41.9
CC(C)c1ccc(S(=O)(=O)NCc2ccc3c(c2)CCN3C(=O)c2ccccc2)cc1	/	/	/	13.0%[46 µM]	/
O=C(NCc1ccncc1)c1ccc(Br)o1	-10.6%	-4.4%	3.55µM*	0.1%	5.2
N#Cc1c(-c2ccccc2F)cc(-c2cccnc2)nc1N	?	-1.5%	?	-2.9%	-95.9*
Cc1ccc(-c2ccc(C(=O)O)[nH]2)cc1	?	-2.1%	-9.6%	?	41.5
N#CCCn1c(=O)c(CCc2ccccc2)nc2cnc(N3CCOCC3)nc21	?	-7.0%	?	/	/
CC(=O)OC[C@@H]1O[C@H](C/C=N\O[C@@H](C)c2cn([C@H](CO)Cc3ccccc3)nn2)C=C[C@@H]1OC(C)=O	/	/	10.5%[13.5 µM]	/	/
O=C(NCCCCNC(=O)c1ccc(Cl)s1)c1ccc(Cl)s1	-7.0%	-4.0%	4.3%	-4.6%	-13.9
O=c1cc(N2CCc3ccccc32)[nH]c(=O)n1-c1ccc(Br)cc1	28.2µM*	-7.8%	?	-11.9%	-13.5
Fc1ccc(N=c2ssnc2Cl)c(F)c1	/	/	2.51µM*	?	/
Cc1cnc(CNc2ncnc3ccc(-c4cccc(NS(C)(=O)=O)c4)cc23)cn1	/	/	-3.1%	-3.3%	/
COC(=O)[C@@]1(Cc2ccc(OC)cc2)[C@H]2c3cc(C(=O)N4CCCC4)n(Cc4ccc(C)c(F)c4F)c3C[C@H]2CN1C(=O)c1ccccc1	-15.0%	-8.0%	-4.2%	/	/
CCOC(=O)C1=C(C)Nc2ccccc2N=C1NC(=O)/C=C/c1ccc(OC)cc1OC	/	/	20µM*	-2.4%[46 µM]	/
O=C(CSc1ccc2ccccc2c1)NCc1cccs1	7.94µM*	-3.9%	?	-0.7%	-21.7
